Experimental data as given in PubChem BioAssay (NCI).
The panel holds about 83,000 compounds, 20% with a hit somewhere; the sample as a whole holds those more often.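 Growth was measured after 48 h exposure to one concentration of compound in 96-well plates. Values under 10 count as active.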 The source made the active and inactive calls.

test system: MDA-MB-468 breast; assay: NCI-60 one-dose screen, 48 h (100 = growth as untreated, 0 = no growth, -100 = all killed); conditions: 10 µM unless noted

| SMILES | growth |
| --- | --- |
| C=C1C(=O)O[C@H]2[C@H]1CC/C(COC(=O)/C=C\C(=O)NCc1ccc(Cn3c(=O)sn(CCI)c3=O)cc1)=C\CC[C@@]1(C)O[C@@H]21 | -36.2% (active) |
| Oc1c(I)cc(-c2nc3ccccc3s2)cc1CN(Cc1ccccn1)Cc1ccccn1 | -11.4% (active) |
| CC(C)(C)c1ccc(NS(=O)(=O)c2ccc3nc(NC(=O)c4cnccn4)[nH]c3c2)cc1 | -18.6% (active) |
